Experimental findings from PubChem BioAssay (NCI) are described below.

Holding throughout (assay): NCI-60 one-dose screen, 48 h (100 = growth as untreated, 0 = no growth, -100 = all killed)
Details in all cases: 10 µM unless noted

In test [1] the test system is HCT-15 colon.
Test [2] relates to HT29 colon.
In test [3] the test system is SNB-75 CNS.
For test [4], the system named is SNB-19 CNS.
Test [5] concerns U251 CNS.
Test [6] deals with PC-3 prostate.
The subject of test [7] is SK-MEL-5 melanoma.
Test [8] deals with UACC-62 melanoma.
The subject of test [9] is LOX IMVI melanoma.
Test [10] relates to SK-MEL-28 melanoma.

Each structure is given as a SMILES string. About 83,000 compounds went through this panel and 20% of them were active in at least one assay; those are over-represented in the sample as a whole.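 Method: cells in 96-well plates; compound added at one concentration; 48 h incubation; percent growth measured; values under 10 scored active.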 Unmarked numbers belong to inactive results. The source made the active and inactive calls.

With `C=C(C)[C@@H]1CC[C@]2(C(=O)OCCCC[P+](c3ccccc3)(c3ccccc3)c3ccccc3)CC[C@]3(C)[C@H](CC[C@@H]4[C@@]5(C)CC[C@H](OC(=O)C(Cl)Cl)C(C)(C)[C@@H]5CC[C@]43C)[C@@H]12`, the growth was -8.59% (active) in [1]; 3% (active) in test [2]; -46.6% (active) in test [3]; 11% in [4]; -37.1% (active) in [5]; -26.2% (active) in test [6]. Besides, the growth is -99.4% (active) in test [7], -43.2% (active) in test [8], -93.7% (active) in test [9] and -63.4% (active) in [10].

For `COc1ccc2c(c1)/C(=C1\S/C(=N/c3nnc(C)s3)NC1=O)C(=O)N2Cc1ccc(Cl)cc1`, the growth in test [1] was 28%; in test [2], 54.7%; in [3], 71%; in test [4] it was 35.7%; in test [5], 26%; in test [6], 36.6%. Further, the growth was 30.9% in test [7], 32.8% in test [8], 39.4% in test [9] and 49.2% in test [10].

For the molecule `CN1CCN(/C=C2\CC(C(=O)NCc3ccc(Cl)cc3Cl)NC2=O)CC1` (stereo not given), the growth in [1] was 108%; in test [2] it was 99%; in [3], 106%; in test [4] it was 100%; in test [5], 100%; in test [6], 90.9%. In addition, the growth in test [7] was 95.8%; in test [8] it was 96.6%; in test [9], 100%; in test [10] it was 110%.

Regarding `Cc1ccc(C2CC(c3ccc(Nc4nc(NCCO)nc(NCCO)n4)cc3)=NN2c2ccc(Cl)cc2)cc1` (stereo not given), the growth in test [1] was 47%; in test [2] it was 30.5%; in [3] it was 28.5%; in test [4], 75.5%; in test [5], 36.3%; in [6] it was 33.5%. For the same molecule, the growth is 74.8% in test [7], 81.2% in test [8], 40.9% in [9] and 48.4% in [10].

For the molecule `CN(C)[C@@H]1C(=O)C(C(N)=O)=C(O)[C@@]2(O)C(=O)C3=C(O)c4c(O)cc(CN5CCc6ccccc6C5)c(Cl)c4C[C@H]3C[C@@H]12`, the growth in test [1] is -75.1% (active); in [2], -84.6% (active); in test [3], -79.1% (active); in test [4], -82.2% (active); in test [5], -95.7% (active); in test [6], -85.5% (active). The growth in test [7] is -94.2% (active); in test [8] it was -89.5% (active); in test [9] it was -87.2% (active); in [10] it was -86.6% (active).

Take `CN(C)CCCn1c2c(c3cc(-c4cccc(S(N)(=O)=O)c4)ccc3c1=O)C(=O)c1ccccc1-2`: the growth in test [1] is 61.7%; in test [2], -6.96% (active); in [3], 59.1%; in test [4], 64.8%; in test [5], 47.5%; in [6], 67.3%. Also, the growth in [7] was 85.3%; in [8], 77.3%; in [9], 56.3%; in test [10], 113%.

As to `COc1ccc(-c2cc(C(=O)N3N=C(c4ccc(N)cc4)CC3c3ccc(OC)cc3)c3cc(OC)ccc3n2)cc1` (stereo not given), the growth in test [1] was 22.2%; in test [2], 26.5%; in [3], 70.3%; in test [4], 58.1%; in [5], 48.7%; in [6], 42.5%. Moreover, the growth was 67.3% in [7], 40.4% in [8], 41.3% in test [9] and 64.4% in [10].

For the molecule `Cc1cccc(C)c1NCc1nnc(-c2ccc(O)cc2)o1`, the growth in test [1] is 97.7%; in test [2] it was 106%; in [3], 77.8%; in test [4], 108%; in test [5] it was 105%; in [6], 95.1%. The growth in [7] is 101%; in test [8], 100%; in test [9], 96.8%; in test [10], 102%.

With `COc1ccc(C2N(c3cc(OC)c(OC)c(OC)c3)C(=O)C2(F)F)cc1F` (stereo not given), the growth in [1] was 19.4%; in test [2], 11.2%; in test [3], 64.7%; in [4], 52.9%; in test [5], 41.6%; in test [6] it was 35.9%. Also, the growth in [7] is 8.08% (active); in [8] it was 55.5%; in test [9], 27.1%; in [10], 77.2%.

As to `Cc1[nH]c2ncnc(Oc3ccc(NC(=O)Nc4ccc(Cl)c(C(F)(F)F)c4)cc3)c2c1C`, the growth was 48.3% in [1]; 50.2% in test [2]; 88.1% in [3]; 73.4% in [4]; 52.5% in test [5]; 35% in test [6]. The growth in [7] was 65.9%; in test [8], 55.8%; in test [9] it was 43.4%; in [10], 59.7%.

For `Cc1nc2sc(C(=O)Nc3ccccc3Cl)c(N)c2cc1C(C)O` (stereo not given), the growth in [1] was 61.4%; in [2] it was 34.3%; in [3], 72.8%; in test [4] it was 83.2%; in test [5] it was 66.5%; in test [6] it was 83.5%. In addition, the growth in test [7] was 80.7%; in test [8] it was 68.2%; in test [9], 74.5%; in [10] it was 84.7%.

Consider `CCCCCCCCCCCCCC1=NCC[N+]1(CCO)Cc1ccccc1` (stereo not given), for which the growth is -89.4% (active) in test [1]; -89.3% (active) in test [2]; 66% in test [3]; -82.1% (active) in test [4]; -88.7% (active) in test [5]; -88.4% (active) in test [6]. Besides, the growth in test [7] was -73.6% (active); in test [8] it was -87.4% (active); in [9], -92% (active); in [10], -90.7% (active).

For `C=C1C(=O)O[C@H]2[C@H]1CC/C(C=Nc1c(N)cc(F)cc1Br)=C\CC[C@@]1(C)O[C@@H]21`, the growth in test [1] was 30.6%; in [2] it was 36.4%; in [3], 91.2%; in test [4], 76.7%; in test [5], 87.3%; in test [6] it was 58.3%. Besides, the growth in [7] was 96.9%; in [8], 90.1%; in [9], 66.2%; in test [10] it was 80%.
